Measurements reported in the supplement of paper PMC6897291.
Structures can show the parent of a compound that is named as a salt.

How the values were obtained:
U-2932 [1] = assay: growth inhibition by drug alone (1 - RLU/untreated control) (fraction); higher = stronger inhibition; conditions: 177Lu-lilotomab satetraxetan 0 ug/ml
Outline: (§1)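 Plates pre-printed with the Selleck Cambridge Cancer Compound library at 10/100 nM (RIVA) or 10/1,000 nM (U-2932) received 3,000 cells/well. These cells had been washed after 18 h untreated or with a radiolabelled anti-CD37 antibody conjugate (~600 MBq/mg; 0.5 µg/ml RIVA, 1 µg/ml U-2932). Growth inhibition was obtained from RealTime-Glo luminescence in relation to untreated no-drug wells. Each daily read from day 3, taken after 1 h at 37°C, was converted as 1 − RLU/mean of 48 such wells per plate.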

RIVA [2] = assay: as above; conditions: 177Lu-lilotomab satetraxetan 0 ug/ml
Outline: as §1

U-2932 [3] = assay: growth inhibition by drug plus 177Lu-lilotomab satetraxetan (1 - RLU/untreated control) (fraction); higher = stronger inhibition; conditions: 177Lu-lilotomab satetraxetan 1 ug/ml
Outline: as §1

RIVA [4] = assay: as above; conditions: 177Lu-lilotomab satetraxetan 0.5 ug/ml
Outline: as §1

Compound | growth inhibition by drug alone (U-2932 [1]; 10 nM, time (day): 3) | growth inhibition by drug alone (U-2932 [1]; 10 nM, time (day): 4) | growth inhibition by drug alone (U-2932 [1]; 10 nM, time (day): 5) | growth inhibition by drug alone (U-2932 [1]; 10 nM, time (day): 6) | growth inhibition by drug alone (U-2932 [1]; 1000 nM, time (day): 3) | growth inhibition by drug alone (U-2932 [1]; 1000 nM, time (day): 4) | growth inhibition by drug alone (U-2932 [1]; 1000 nM, time (day): 5) | growth inhibition by drug alone (U-2932 [1]; 1000 nM, time (day): 6) | growth inhibition by drug alone (RIVA [2]; 10 nM, time (day): 3) | growth inhibition by drug alone (RIVA [2]; 10 nM, time (day): 4) | growth inhibition by drug alone (RIVA [2]; 10 nM, time (day): 5) | growth inhibition by drug alone (RIVA [2]; 10 nM, time (day): 6) | growth inhibition by drug alone (RIVA [2]; 100 nM, time (day): 3) | growth inhibition by drug alone (RIVA [2]; 100 nM, time (day): 4) | growth inhibition by drug alone (RIVA [2]; 100 nM, time (day): 5) | growth inhibition by drug alone (RIVA [2]; 100 nM, time (day): 6) | growth inhibition by drug plus 177Lu-lilotomab satetraxetan (U-2932 [3]; 10 nM, time (day): 3) | growth inhibition by drug plus 177Lu-lilotomab satetraxetan (U-2932 [3]; 10 nM, time (day): 4) | growth inhibition by drug plus 177Lu-lilotomab satetraxetan (U-2932 [3]; 10 nM, time (day): 5) | growth inhibition by drug plus 177Lu-lilotomab satetraxetan (U-2932 [3]; 10 nM, time (day): 6) | growth inhibition by drug plus 177Lu-lilotomab satetraxetan (U-2932 [3]; 1000 nM, time (day): 3) | growth inhibition by drug plus 177Lu-lilotomab satetraxetan (U-2932 [3]; 1000 nM, time (day): 4) | growth inhibition by drug plus 177Lu-lilotomab satetraxetan (U-2932 [3]; 1000 nM, time (day): 5) | growth inhibition by drug plus 177Lu-lilotomab satetraxetan (U-2932 [3]; 1000 nM, time (day): 6) | growth inhibition by drug plus 177Lu-lilotomab satetraxetan (RIVA [4]; 10 nM, time (day): 3) | growth inhibition by drug plus 177Lu-lilotomab satetraxetan (RIVA [4]; 10 nM, time (day): 4) | growth inhibition by drug plus 177Lu-lilotomab satetraxetan (RIVA [4]; 10 nM, time (day): 5) | growth inhibition by drug plus 177Lu-lilotomab satetraxetan (RIVA [4]; 10 nM, time (day): 6) | growth inhibition by drug plus 177Lu-lilotomab satetraxetan (RIVA [4]; 100 nM, time (day): 3) | growth inhibition by drug plus 177Lu-lilotomab satetraxetan (RIVA [4]; 100 nM, time (day): 4) | growth inhibition by drug plus 177Lu-lilotomab satetraxetan (RIVA [4]; 100 nM, time (day): 5) | growth inhibition by drug plus 177Lu-lilotomab satetraxetan (RIVA [4]; 100 nM, time (day): 6)
C#Cc1cccc(Nc2ncnc3cc(OC)c(OCCCCCCC(=O)NO)cc23)c1 | -0.0221 | -0.0137 | -0.0216 | 0.0129 | 0.966 | 0.973 | 0.975 | 0.978 | -0.19 | -0.225 | -0.209 | -0.242 | 0.881 | 0.779 | 0.749 | 0.672 | -0.132 | -0.086 | -0.0994 | -0.0508 | 0.971 | 0.977 | 0.981 | 0.984 | 0.365 | 0.467 | 0.495 | 0.496 | 0.935 | 0.924 | 0.926 | 0.923
COC1=CC(c2cc3ccccc3[nH]2)=N/C1=C\c1[nH]c(C)cc1C [Obatoclax mesylate (GX15-070)] | 0.114 | 0.0688 | -0.0597 | -0.127 | 0.123 | 0.0924 | 0.0457 | -0.0101 | 0.00951 | 0.024 | -0.054 | -0.371 | -0.444 | -0.248 | -0.309 | -0.6 | 0.00229 | 0.0671 | 0.129 | 0.144 | 0.143 | 0.163 | 0.242 | 0.343 |  |  |  |  |  |  |  | 
CN[C@@H](C)C(=O)N[C@H]1CN(C(=O)CC(C)C)CC[C@H]2CC[C@@H](C(=O)NC(c3ccccc3)c3ccccc3)N2C1=O | 0.0554 | 0.0151 | -0.0459 | -0.197 | -0.059 | -0.0374 | -0.0798 | -0.0575 | 0.00534 | -0.116 | -0.171 | -0.417 | -0.168 | -0.227 | -0.25 | -0.406 | -0.0234 | -0.00591 | 0.0157 | 0.0545 | -0.0193 | 0.0475 | 0.055 | 0.159 |  |  |  |  |  |  |  | 
COc1cc(N2CCC(N3CCN(C)CC3)CC2)ccc1Nc1ncc(Cl)c(Nc2ccccc2S(=O)(=O)C(C)C)n1 | 0.0279 | 0.0267 | -0.0689 | -0.173 | 0.411 | 0.377 | 0.328 | 0.37 | -0.00616 | -0.0284 | -0.166 | -0.627 | -0.194 | -0.141 | -0.341 | -0.647 | -0.0224 | 0.0234 | 0.0221 | 0.0517 | 0.226 | 0.3 | 0.325 | 0.525 | 0.354 | 0.492 | 0.509 | 0.521 | 0.198 | 0.273 | 0.278 | 0.268
COc1cc2ncnc(Nc3ccc(Oc4ccccc4)cc3)c2cc1OC | 0.0897 | 0.0909 | 0.0445 | -0.0326 | 0.038 | 0.0615 | 0.0344 | 0.0553 | 0.00348 | 0.0579 | -0.00953 | -0.188 | -0.0251 | 0.00379 | -0.0229 | -0.143 | 0.0456 | 0.0896 | 0.111 | 0.169 | -0.11 | 0.0137 | 0.0447 | 0.175 | 0.521 | 0.598 | 0.605 | 0.616 | 0.526 | 0.567 | 0.556 | 0.521
